Laboratory results published in the supplement of paper PMC7366291.
Structures can show the parent of a compound that is named as a salt.

The compounds below were run on Danio rerio Tg(wt1b:EGFP) embryo, pronephros (assay: fraction of imaged embryos annotated as normal kidney; higher = less nephrotoxic; extreme values may be limits of the assay). Settings: 25 µM; exposure: 24-48 hpf.
Outline: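 The read-out is the proportion of embryos in each treatment manually annotated as normal-kidney. Exposure ran from 24 to 48 hpf at 28.5°C in 12-well plates, using dechorionated Tg(wt1b:EGFP) zebrafish embryos in 5 mM HEPES-buffered E3 with 0.003% PTU, 0.5% DMSO and 25 μM compound. For imaging, larvae were anaesthetised with tricaine, positioned dorsally in agarose-filled 96-well plates and captured by widefield fluorescence (470 nm, 10 z-slices), with scoring done on maximum projections.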

Row | Compound | fraction of imaged embryos annotated as normal kidney
1 | Cc1ccccc1C(OCCN(C)C)c1ccccc1 (stereo not given) [Orphenadrine hydrochloride] | 0.833
2 | C#C[C@]1(O)CC[C@H]2[C@@H]3CCc4cc(O)ccc4[C@H]3CC[C@@]21C [Ethinylestradiol] | 0.667
3 | CCCN(CCC)S(=O)(=O)c1ccc(C(=O)O)cc1 [Probenecid] | 0.833
4 | CCN(CC)CCOCCOC(=O)C1(c2ccccc2)CCCC1 [Carbetapentane citrate] | 0.75
5 | CCCOc1cc(N)ccc1C(=O)OCCN(CC)CC [Propoxycaine hydrochloride] | 0.917
6 | c1ccc([C@H]2CN3CCSC3=N2)cc1 [Levamisole hydrochloride] | 0.917
7 | O=C1OCCN1/N=C/c1ccc([N+](=O)[O-])o1 [Furazolidone] | 1
8 | O=C(Oc1cccc2cccnc12)c1ccccc1 [Benzoxiquine] | 0.0833
9 | CN(C)CCC(c1ccccc1)c1ccccn1 (stereo not given) [Pheniramine maleate] | 0.833
10 | O=c1[nH]c(=O)n(C2CCCO2)cc1F (stereo not given) [Tegafur] | 0.917
11 | NC(=O)N1c2ccccc2CC(=O)c2ccccc21 [Oxcarbazepine] | 0.833
12 | Cc1cc2c(s1)Nc1ccccc1N=C2N1CCN(C)CC1 [Olanzapine] | 0.917
13 | Cc1cc(O)c(C(=O)N[C@@H](C(=O)N[C@@H]2C(=O)N3C(C(=O)O)=C(CSc4nnnn4C)CS[C@H]23)c2ccc(O)cc2)cn1 [Cefpiramide] | 0.833
14 | CC(=O)[C@H]1CC[C@H]2[C@@H]3C[C@H](C)C4=CC(=O)CC[C@]4(C)[C@H]3[C@@H](O)C[C@]12C [Medrysone] | 0.417
15 | CC(=O)OCC(CCn1cnc2cnc(N)nc21)COC(C)=O [Famciclovir] | 1
16 | O=C(O)CCc1nc(-c2ccccc2)c(-c2ccccc2)o1 [Oxaprozin] | 0
17 | Cc1c(NC(=O)c2cccnc2)c(=O)n(-c2ccccc2)n1C [Nifenazone] | 0.833
18 | CC(=O)CC(c1ccc([N+](=O)[O-])cc1)c1c(O)c2ccccc2oc1=O (stereo not given) [Acenocoumarol] | 0.8
19 | C=C1C[C@H]2[C@@H]3C=C(C)C4=CC(=O)CC[C@]4(C)[C@H]3CC[C@]2(C)[C@@]1(OC(C)=O)C(C)=O [Melengestrol acetate] | 0.917
20 | CN1[C@@H]2CC[C@H]1C[C@@H](OC(=O)c1c[nH]c3ccccc13)C2 [Tropisetron hydrochloride] | 0.667

Row | Compound | fraction of imaged embryos annotated as normal kidney
21 | COc1c(N2CCNC(C)C2)c(F)cc2c(=O)c(C(=O)O)cn(C3CC3)c12 (stereo not given) [Gatifloxacin] | 0.917
22 | COc1cccc2c1C(=O)c1c(O)c3c(c(O)c1C2=O)C[C@@](O)(C(=O)CO)C[C@@H]3O[C@H]1C[C@H](N)[C@@H](O)[C@H](C)O1 [Epirubicin hydrochloride] | 0.75
23 | O=c1[nH]c(=O)n([C@H]2C[C@H](O)[C@@H](CO)O2)cc1F [Floxuridine] | 0.5
24 | CCOc1nc2cccc(C(=O)O)c2n1Cc1ccc(-c2ccccc2-c2nnn[nH]2)cc1 [Candesartan] | 0.917
25 | CC1CC(OC(=O)C(O)c2ccccc2)CC(C)(C)N1C (stereo not given) [Eucatropine hydrochloride] | 0.917
26 | Oc1c(I)cc(Cl)c2cccnc12 [Clioquinol] | 0
27 | NS(=O)(=O)c1cc2c(cc1Cl)NCNS2(=O)=O [Hydrochlorothiazide] | 0.833
28 | CC(C)Cc1ccc([C@H](C)C(=O)O)cc1 [S-(+)-ibuprofen] | 0
29 | COc1cc2nc(N3CCN(C(=O)C4COc5ccccc5O4)CC3)nc(N)c2cc1OC (stereo not given) [Doxazosin mesylate] | 1
30 | CC(C)(C)NCC(O)c1cc(O)cc(O)c1 (stereo not given) [Terbutaline hemisulfate] | 0.75
31 | CCOC(=O)C1=C(C)NC(C)=C(C(=O)OC)C1c1cccc(Cl)c1Cl (stereo not given) [Felodipine] | 0
32 | COc1cc(C(=O)NCc2ccc(OCCN(C)C)cc2)cc(OC)c1OC [Trimethobenzamide hydrochloride] | 0.833
33 | C[C@@H]1NC(=O)NC1=O [Methylhydantoin-5-(L)] | 1
34 | C[C@H](CCC(=O)O)[C@H]1CC[C@H]2[C@@H]3[C@H](O)C[C@@H]4C[C@H](O)CC[C@]4(C)[C@H]3CC[C@]12C [Chenodiol] | 0.333
35 | O=C(O)CCCC[C@@H]1SC[C@@H]2NC(=O)N[C@@H]21 [Biotin] | 0.917
36 | CCN(CC)CCNC(=O)c1cc(Br)c(N)cc1OC [Bromopride] | 1
37 | Fc1ccc([C@@H]2CCNC[C@H]2COc2ccc3c(c2)OCO3)cc1 [Paroxetine Hydrochloride] | 1
38 | O=C(O)CCC(=O)Nc1ccc(S(=O)(=O)Nc2nccs2)cc1 [Succinylsulfathiazole] | 0.667
39 | CCOc1ccc2ccccc2c1C(=O)N[C@@H]1C(=O)N2[C@@H]1SC(C)(C)[C@@H]2C(=O)O [Nafcillin sodium salt monohydrate] | 0.833
40 | Nc1ncn(C2OC(CO)C(O)C2O)c(=O)n1 (stereo not given) [Azacytidine-5] | 1
